PPC-1+TRAIL kill – kills PPC-1 cancer cells in the presence of TRAIL; actives 0.41% (n = 220,000); AID 1443; PPC-1 cells + TRAIL, ATPLite viability luminescence; cell killing (% activity), % at 4 µM or 5 µM;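 active = cell killing above 50% in the first pass at 4 µM, then a duplicate retest at 5 µM averaging 50% or more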
SENP8 block-1 – inhibitors of human SENP8 protease | actives 1.2% (n = 330,000) | purified SENP8, Z-RLRGG-aminoluciferin cleavage, luminescence | Q96LD8 | inhibition, % at 10 µM; in the data active = inhibition above about 50%
SENP7 block – SENP7 protease inhibition; recombinant SENP7, Z-RLRGG-aminoluciferin luminescence, 40 min; inhibition, % at 5 µM; actives 1.5% (n = 330,000); AID 434973;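 active = inhibition above about 50% at the single test dose, limit read from the data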
Target sequence (Q9BQF6 706-1050 limits assumed): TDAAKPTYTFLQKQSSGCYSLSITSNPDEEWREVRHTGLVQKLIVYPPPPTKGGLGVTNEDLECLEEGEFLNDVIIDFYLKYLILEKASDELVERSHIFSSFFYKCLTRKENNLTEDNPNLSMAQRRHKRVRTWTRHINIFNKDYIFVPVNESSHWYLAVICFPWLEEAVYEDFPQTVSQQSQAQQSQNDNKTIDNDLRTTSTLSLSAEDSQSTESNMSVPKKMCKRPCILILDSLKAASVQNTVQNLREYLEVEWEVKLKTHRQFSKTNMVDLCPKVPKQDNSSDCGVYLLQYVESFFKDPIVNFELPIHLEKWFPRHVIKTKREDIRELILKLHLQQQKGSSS
SENP6 block – blocks the human protease SENP6. inhibition, % at 10 µM. Q9GZR1. Recombinant SENP6 catalytic domain, aminoluciferin luminescence. AID 2599. actives 1.8% (n = 330,000);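 active = inhibition above about 50% at the single tested dose, limit read from the data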
SENP8 block-2 – SENP8 (human) protease inhibition. inhibition, % at 20 µM. recombinant SENP8, Nedd8 substrate fluorescence. actives 0.64% (n = 360,000). AID 602440; in the data active = inhibition mostly above about 40%, no sharp cut-off; inactive = mostly below about 27%
C8 TRAIL sens – caspase-8 TRAIL sensitization; actives 1% (n = 360,000); NB7+C8 cells + TRAIL, ATPlite viability luminescence; inhibition (viability loss, TRAIL sensitization), % at 10 µM;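 active = compounds causing at least 50% loss of cell viability in the single-dose screen, relative to plate controls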
SENP8 conf – human SENP8 inhibition, confirmed; shares compounds with SENP7 block; Recombinant SENP8, Z-RLRGG-aminoluciferin luminescence, 60 min; inhibition, % at 12.5 µM; actives 40% (n = 6,200); AID 488912;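 active = mean inhibition across replicates above about 50%, limit read from the data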
SENP6 confirm – human SENP6 inhibition, confirmed. shares compounds with SENP7 block. recombinant SENP6, Z-RLRGG-aminoluciferin luminescence. inhibition, % at 12.5 µM. actives 58% (n = 6,200). AID 488915
SENP7 conf – human SENP7 inhibition, confirmed | AID 488917 | shares compounds with SENP7 block | actives 69% (n = 6,200) | recombinant SENP7, Z-RLRGG-aminoluciferin luminescence, 40 min | inhibition, % at 12.5 µM
Casp3 SENP sel – selectivity test for SENP inhibitors: human caspase-3 inhibition; shares compounds with SENP7 block; purified caspase-3, Z-DEVD-aminoluciferin luminescence, 60 min; inhibition, % at 12.5 µM; actives 60% (n = 6,200);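 active = mean inhibition above about 50%, limit read from the data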
Target sequence (P42574 28-227 limits assumed): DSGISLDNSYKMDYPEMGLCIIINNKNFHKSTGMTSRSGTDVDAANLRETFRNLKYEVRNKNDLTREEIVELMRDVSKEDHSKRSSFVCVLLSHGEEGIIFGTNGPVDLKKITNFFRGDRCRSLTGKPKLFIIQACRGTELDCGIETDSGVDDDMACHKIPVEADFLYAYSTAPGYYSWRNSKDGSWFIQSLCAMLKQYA
Luc interf – interferes with luciferase luminescence in SENP counter-screen; Pre-incubated SENP8/Z-RLRGG-aminoluciferin, luciferase luminescence interference; actives 39% (n = 6,200); inhibition, % at 12.5 µM; shares compounds with SENP7 block; AID 488919;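 active = mean inhibition above about 50% when retested at one dose, limit read from the data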
Each line names hits and unclear results; the compound was inactive in the other large screens (follow-up assays come after a bar, where shown). Most compounds without a hit are left out; they make up all but 3% or so of the library.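 Rule for the calls, unless noted: active = mean inhibition above about 50% in the one-dose retest (limit read from the data); inactive = the rest.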

O=C(COc1ccccc1)Nc1cccc(-c2ccc(N3CCOCC3)nn2)c1	SENP7 block 53.2, SENP6 block 61.1, C8 TRAIL sens 70.1 (no result: PPC-1+TRAIL kill) | SENP8 conf inactive | SENP6 confirm inactive | SENP7 conf 76.0 | Casp3 SENP sel 65.9 | Luc interf inactive
COc1cc(-c2ccc(Nc3ccccc3C(=O)O)c(OC)c2)ccc1Nc1ccccc1C(=O)O	SENP8 block-1 60.0, SENP6 block 73.8 | SENP8 conf inactive | SENP6 confirm 55.0 | SENP7 conf inactive | Casp3 SENP sel inactive | Luc interf 68.6
COC(=O)c1ccc(COc2ccc3c(C)c(C)c(=O)oc3c2)o1	SENP8 block-1 54 | SENP8 conf inactive | SENP6 confirm inactive | SENP7 conf inactive | Casp3 SENP sel inactive | Luc interf inactive
O=c1oc(-c2ccccc2)nc2sc3c(c12)CCC3	SENP7 block 87.5, SENP6 block 91.0 | SENP8 conf 51.1 | SENP6 confirm inactive | SENP7 conf inactive | Casp3 SENP sel 64.4 | Luc interf inactive
CCc1ccc(NC(=O)C(C)Sc2nc(-c3ccco3)c(C#N)c(=O)[nH]2)cc1 (stereo unspecified)	none (no result: PPC-1+TRAIL kill)
CN(CC(=O)Nc1ccccc1Cl)C(=O)COC(=O)c1ccc([N+](=O)[O-])s1	SENP8 block-1 69, SENP6 block 70 (no result: PPC-1+TRAIL kill) | SENP8 conf 78 | SENP6 confirm 85 | SENP7 conf inactive | Casp3 SENP sel inactive | Luc interf inactive
COc1ccc(CC(C)N2CCN(Cc3ccccc3)CC2)cc1OC (stereo unspecified)	none (no result: PPC-1+TRAIL kill)
CCOc1ccc2nc(NC(=O)c3cccnc3)sc2c1	SENP8 block-1 71, SENP7 block 86, SENP6 block 84 | SENP8 conf inactive | SENP6 confirm inactive | SENP7 conf inactive | Casp3 SENP sel inactive | Luc interf inactive
Cc1cnc(NC(=O)CC2OC(=O)c3ccccc32)s1 (stereo unspecified)	none (no result: PPC-1+TRAIL kill)
COc1ccc(C(=O)COC(=O)c2ccccc2O)c(OC)c1	SENP6 block 50.5 (no result: PPC-1+TRAIL kill) | SENP8 conf 51.4 | SENP6 confirm inactive | SENP7 conf inactive | Casp3 SENP sel inactive | Luc interf inactive
CC(C)C(C)NC(=O)COn1nnc2ccc(S(=O)(=O)N3CCOCC3)cc21 (stereo unspecified)	none (no result: PPC-1+TRAIL kill)
CCOC(=O)/C(=C/c1ccc(N2CCC(c3ccccc3)=N2)cc1)C(C)=O	none (no result: SENP8 block-1, SENP7 block, SENP6 block)
COc1ccc(-c2csc(NC(=O)CSc3ncn[nH]3)n2)cc1OC	none
O=C(Nc1ccc(S(=O)(=O)NC2=NCCCCC2)cc1)c1ccc(C(F)(F)F)cc1	none
CC(C)(c1ccccc1)c1ccc(OCc2ccc(C(=O)O)o2)cc1	SENP8 block-1 61, SENP6 block 73 (no result: PPC-1+TRAIL kill) | SENP8 conf inactive | SENP6 confirm 73 | SENP7 conf 73 | Casp3 SENP sel inactive | Luc interf 78
C[C@@H]1O[C@H](C2CC2)Cc2[nH]c(=S)[nH]c(=O)c21	none (no result: PPC-1+TRAIL kill, SENP8 block-1, SENP7 block, SENP6 block)
CC(C)C(=O)Nc1ccc(Oc2ccc3c(c2)C(=O)NC3=O)cc1	none (no result: PPC-1+TRAIL kill)
O=C(O)c1ccc(N/N=C/c2ccncc2)cc1	SENP8 block-1 85, SENP7 block 94, SENP6 block 90 (no result: PPC-1+TRAIL kill) | SENP8 conf 91 | SENP6 confirm 93 | SENP7 conf 100 | Casp3 SENP sel 88 | Luc interf 94
N/C(=N\OC(=O)COc1ccccc1Cl)c1ccccn1	none (no result: SENP8 block-1, SENP7 block, SENP6 block)
O=C(CCN1C(=O)S/C(=C/c2ccccc2)C1=O)Nc1ccc(C(=O)O)c(O)c1	SENP6 block 57 (no result: PPC-1+TRAIL kill) | SENP8 conf 60 | SENP6 confirm 55 | SENP7 conf 74 | Casp3 SENP sel inactive | Luc interf 65
CC(C)c1ccc(C(=O)OCC(=O)Nc2cccc(S(=O)(=O)NC3=NCCC3)c2)cc1	none (no result: PPC-1+TRAIL kill, SENP8 block-1, SENP7 block, SENP6 block)
O=c1c2ccccc2nnn1CSc1ccc2c(c1)OCCO2	SENP7 block 62.9 | SENP8 conf 72.5 | SENP6 confirm 70.4 | SENP7 conf 87.1 | Casp3 SENP sel 71.8 | Luc interf 71.0
Cc1cc(C(=O)NCCc2ccc(S(N)(=O)=O)cc2)c(C)o1	none (no result: PPC-1+TRAIL kill)
CCNC(=O)C1(C)CCCN(C(=O)Cc2ccc(OC)c(OC)c2)C1 (stereo unspecified)	none (no result: PPC-1+TRAIL kill, SENP8 block-1, SENP7 block, SENP6 block)
Cc1cc2ncc(-c3cccs3)nc2cc1C	SENP8 block-1 95.9, SENP7 block 97.9, SENP6 block 93.7, C8 TRAIL sens 69.1 (no result: PPC-1+TRAIL kill) | SENP8 conf 65.9 | SENP6 confirm 77.0 | SENP7 conf 67.0 | Casp3 SENP sel 85.8 | Luc interf inactive
CC(NC(=O)CNC(=O)c1cccs1)c1cccc(C(F)(F)F)c1 (stereo unspecified)	none (no result: PPC-1+TRAIL kill)
COC(=O)COc1ccc(C2NC(=O)NC(c3ccccc3)=C2C(C)=O)cc1Br (stereo unspecified)	none (no result: PPC-1+TRAIL kill)
CN=C1S/C(=C\c2ccc(SC)cc2)C(=O)N1C	SENP8 block-1 62, SENP7 block 62, SENP6 block 70 (no result: PPC-1+TRAIL kill) | SENP8 conf 69 | SENP6 confirm 67 | SENP7 conf 84 | Casp3 SENP sel 65 | Luc interf inactive
COc1ccc(CN2CCN(C(=O)c3ccccc3C(=O)c3ccccc3)CC2)cc1OC	none (no result: PPC-1+TRAIL kill, SENP8 block-1, SENP7 block, SENP6 block)
COc1cccc(-c2ccc(SCc3ccccn3)nn2)c1	SENP8 block-1 59.2, SENP7 block 79.8 | SENP8 conf 75.3 | SENP6 confirm 67.1 | SENP7 conf 92.2 | Casp3 SENP sel 86.4 | Luc interf 77.8
CN(C)c1ccc(N/C=C/C(=O)c2ccc(F)cc2)cc1	SENP8 block-1 94, SENP7 block 100, SENP6 block 98 | SENP8 conf inactive | SENP6 confirm 61 | SENP7 conf inactive | Casp3 SENP sel 71 | Luc interf inactive
COc1ccc2cc3cc(C(=O)N4CCCC(C)C4)oc3nc2c1 (stereo unspecified)	SENP8 block-1 59, SENP7 block 83, SENP6 block 80 (no result: PPC-1+TRAIL kill) | SENP8 conf inactive | SENP6 confirm inactive | SENP7 conf inactive | Casp3 SENP sel inactive | Luc interf inactive
COc1ccc(CCNC(=O)COC(=O)CSc2ccc(C(N)=O)cc2[N+](=O)[O-])cc1OC	none (no result: PPC-1+TRAIL kill, SENP8 block-1, SENP7 block, SENP6 block)
COc1cc2cc(CCCO)oc(=O)c2cc1OC	none (no result: PPC-1+TRAIL kill)
c1ccc(C2=NN(c3ccccc3)CC2)cc1	SENP8 block-1 57.0, SENP7 block 58.5 | SENP8 conf inactive | SENP6 confirm inactive | SENP7 conf inactive | Casp3 SENP sel inactive | Luc interf inactive
COc1ccc(/C(N)=N/OC(=O)c2cccc([N+](=O)[O-])c2)cc1	none

Screens from PubChem.
